# Reference: PubChem BioAssay
# Inconclusive results are not listed. The source made the active and inactive calls.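 How the source made its calls, unless noted: active means binding below the plate cutoff, the plate median minus 3 SD, with a reading above zero; inconclusive means below the plate cutoff but reading exactly zero; inactive means the rest.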
# Assays:
# [1] = yeast TOR pathway RPL19A-GFP modulators, primary screen, cell-based, S. cerevisiae, multiplex flow cytometry (AID 1862; in the data active means percent of DMSO control GFP below about 86%;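 further: lower values mimic rapamycin by blocking the RPL19A rise seen in DMSO cells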); conditions: S. cerevisiae RPL19A-GFP strain, flow cytometry fluorescence, 3 h; at 10 µM; stronger effect = lower value
# [2] = modulators of MEP2-GFP levels in yeast, primary screen, S. cerevisiae, multiplex flow cytometry (AID 1867;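 active means GFP response, as percent of the DMSO control, above the screen-wide mean plus 3 SD, about 139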;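 further: median GFP channel fluorescence of barcode-gated MEP2-GFP cells measured by flow cytometry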); conditions: S. cerevisiae MEP2-GFP strain, 3 h, at 10 µM, stronger effect = higher value, 100% means same as DMSO wells
# [3] = modulators of CIT2-GFP expression in yeast, primary screen, S. cerevisiae, GFP fusion, multiplex flow cytometry (AID 1870;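 active means percent response above a set limit, the screen-wide mean plus 3 SD, cut at about 130% in these data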;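 further: barcoded CIT2-GFP strain pooled with four other GFP strains with rapamycin as positive control; median GFP fluorescence per well over plate mean of DMSO wells so 100% = DMSO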); conditions: 3 h, at 10 µM, stronger effect = higher value
# [4] = modulators of LAP4-GFP expression in yeast, primary screen, S. cerevisiae, multiplex flow cytometry (AID 1873;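 active means GFP signal, as percent of the solvent control, above the screen mean plus 3 SD, about 149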); conditions: 3 h, at 10 µM, stronger effect = higher value
# [5] = modulators of AGP1-GFP expression in yeast TOR pathway, primary screen, cell-based, multiplex flow cytometry, S. cerevisiae (AID 1887;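 active means GFP signal above the screen-wide mean plus 3 SD, that is over about 124.5% of the solvent control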;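 further: AGP1-GFP fusion strain of S. cerevisiae within a five-strain barcoded multiplex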); conditions: 3 h, at 10 µM, stronger effect = higher value
# [6] = RPL19A-GFP modulators, yeast TOR pathway, confirmation, cell-based, S. cerevisiae, flow cytometry, cherry picks, mother/daughter gates (AID 2270;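 active means GFP response below 50% of the DMSO control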); conditions: S. cerevisiae RPL19A-GFP strain, 3 h, at 10 µM, stronger effect = lower value, 100 = same GFP as DMSO wells
# [7] = LAP4-GFP expression modulators in yeast, confirmation, cell-based, cherry picks, flow cytometry, mother/daughter gates (AID 2271;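 active means GFP response above 150% of the DMSO control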;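 further: ratio of sample to DMSO plate mean so 100% equals DMSO level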); conditions: S. cerevisiae LAP4-GFP strain, 3 h, at 10 µM, stronger effect = higher value, 100 means same as DMSO control
# [8] = modulators of MEP2-GFP levels in yeast, confirmation, S. cerevisiae, flow cytometry GFP, cherry picks (AID 2272;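 active means GFP response above 150% of the DMSO control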;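 further: ratio of well signal to plate DMSO mean so 100% equals DMSO level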); conditions: S. cerevisiae MEP2-GFP strain, 3 h, at 10 µM, stronger effect = higher value
# [9] = modulators of CIT2-GFP expression in yeast, confirmation, S. cerevisiae, GFP fusion, cherry picks, mother/daughter gates (AID 2274;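 active means GFP response above 150% of the DMSO level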); conditions: S. cerevisiae CIT2-GFP strain, flow cytometry, 3 h, at 10 µM, stronger effect = higher value
# [10] = inhibitors of CD8+ T cell-vesicle binding, pilot screen, LFA-1/ICAM-1 modulator project, MLPCN validation set, flow cytometry (AID 2523;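 active means response below a set limit, under 55% cells CD8-positive and vesicle-bound, and CD8 cells' 90th-percentile brightness under 279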;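 on vesicle binding response: mean PE anti-B7-1 fluorescence of CD8+ cells relative to row control; 100% = QL9-loaded vesicles with DMSO vehicle in the same plate row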); conditions: 2C mouse CD8+ T cells, at 7 µM, stronger effect = lower value; double positive events: measured here: CD8+/vesicle+ event percentage
# [11] = target: Integrin beta-1 (Homo sapiens) + Integrin alpha-4 (Homo sapiens) (UniProt P13612+P05556); experiment: inhibition of HUTS-21 binding to VLA-4, pilot screen, VLA-4 allosteric modulator project, U937 cells, HUTS-21 mAb, flow cytometry, validation set (AID 2674;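 active means inhibition above 50%, about 3 SD of the validation set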;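 further: antibody binding induced by the VLA-4 ligand LDV present at three times its Kd; 0% = LDV ligand with antibody and no compound and 100% = antibody without LDV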); conditions: HUTS-21 LIBS mAb binding, at 6.7 µM, stronger effect = higher value, binding induced by LDV ligand
# Sequence of Integrin beta-1 (Homo sapiens) + Integrin alpha-4 (Homo sapiens) (P05556 whole entry, looked up): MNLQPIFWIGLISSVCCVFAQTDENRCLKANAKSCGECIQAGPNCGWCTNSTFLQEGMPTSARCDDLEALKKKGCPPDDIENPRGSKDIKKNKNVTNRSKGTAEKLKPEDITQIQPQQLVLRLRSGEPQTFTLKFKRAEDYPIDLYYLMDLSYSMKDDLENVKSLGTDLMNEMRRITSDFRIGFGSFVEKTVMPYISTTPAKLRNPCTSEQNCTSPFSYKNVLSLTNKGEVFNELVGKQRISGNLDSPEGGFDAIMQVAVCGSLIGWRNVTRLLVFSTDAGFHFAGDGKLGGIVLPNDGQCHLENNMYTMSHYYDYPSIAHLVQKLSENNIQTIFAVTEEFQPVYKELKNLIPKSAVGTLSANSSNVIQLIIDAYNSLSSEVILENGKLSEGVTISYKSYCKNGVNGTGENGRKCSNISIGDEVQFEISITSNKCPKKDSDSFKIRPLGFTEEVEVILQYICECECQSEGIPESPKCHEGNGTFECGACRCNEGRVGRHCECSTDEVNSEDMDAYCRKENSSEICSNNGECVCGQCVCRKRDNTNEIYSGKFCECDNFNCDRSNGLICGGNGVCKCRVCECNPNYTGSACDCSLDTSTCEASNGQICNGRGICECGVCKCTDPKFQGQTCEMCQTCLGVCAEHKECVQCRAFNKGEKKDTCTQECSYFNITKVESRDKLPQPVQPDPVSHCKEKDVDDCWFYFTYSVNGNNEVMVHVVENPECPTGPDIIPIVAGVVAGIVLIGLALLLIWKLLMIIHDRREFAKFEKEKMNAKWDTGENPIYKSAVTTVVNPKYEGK
# Sequence of Integrin beta-1 (Homo sapiens) + Integrin alpha-4 (Homo sapiens) (P13612 whole entry, looked up): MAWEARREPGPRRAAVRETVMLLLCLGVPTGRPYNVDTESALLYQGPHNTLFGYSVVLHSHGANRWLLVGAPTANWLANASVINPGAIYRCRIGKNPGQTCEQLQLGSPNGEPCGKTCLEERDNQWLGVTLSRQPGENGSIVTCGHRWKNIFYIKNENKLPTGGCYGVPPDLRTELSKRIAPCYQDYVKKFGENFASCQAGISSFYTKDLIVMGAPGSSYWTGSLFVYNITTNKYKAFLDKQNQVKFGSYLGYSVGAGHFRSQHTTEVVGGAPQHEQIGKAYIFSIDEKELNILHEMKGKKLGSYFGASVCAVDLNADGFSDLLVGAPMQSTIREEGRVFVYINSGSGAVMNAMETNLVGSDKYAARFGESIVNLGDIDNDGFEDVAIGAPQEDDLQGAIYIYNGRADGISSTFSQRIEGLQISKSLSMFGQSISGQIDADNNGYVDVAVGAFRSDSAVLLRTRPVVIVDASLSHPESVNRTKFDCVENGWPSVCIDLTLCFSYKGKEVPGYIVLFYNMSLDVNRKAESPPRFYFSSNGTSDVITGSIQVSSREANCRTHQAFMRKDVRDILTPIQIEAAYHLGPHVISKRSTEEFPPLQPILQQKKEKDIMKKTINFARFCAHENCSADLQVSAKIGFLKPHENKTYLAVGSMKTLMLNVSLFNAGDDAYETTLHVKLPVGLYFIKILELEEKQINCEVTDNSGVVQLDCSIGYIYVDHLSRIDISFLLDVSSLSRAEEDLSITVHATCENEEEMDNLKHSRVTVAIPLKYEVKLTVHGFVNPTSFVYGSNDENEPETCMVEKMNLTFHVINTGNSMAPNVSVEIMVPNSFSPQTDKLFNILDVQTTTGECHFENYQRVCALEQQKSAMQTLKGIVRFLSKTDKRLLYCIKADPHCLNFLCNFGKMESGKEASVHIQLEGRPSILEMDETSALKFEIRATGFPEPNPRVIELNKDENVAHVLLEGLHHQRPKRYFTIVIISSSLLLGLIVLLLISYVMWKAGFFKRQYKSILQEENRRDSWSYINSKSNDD
# [12] = superoxide lowering in aged yeast cells, pilot screen, validation compound set (AID 2706;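 active means superoxide response below 65% of plate, a cut near 3 SD across the whole screen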;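 further: yeast exposed to compound for one week at 30 degrees C before staining; 100% = mean of all compound wells on the same plate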); conditions: S. cerevisiae aging, superoxide DHE fluorescence; at 10 µM; stronger effect = lower value
# [13] = target: Beta-adrenergic receptor kinase 1 (Homo sapiens) (UniProt P25098); experiment: GRK2 binders displacing RNA aptamer, biochemical, validation, human GRK2, bead flow cytometry (AID 488806;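 active means aptamer binding inhibition above 30%, about 3 SD of noise from non-fluorescent compounds; inactive means inhibition at or below 30%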); conditions: bead-bound GRK2, FAM-aptamer displacement, at 10 µM, stronger effect = higher value
# Sequence of Beta-adrenergic receptor kinase 1 (Homo sapiens) (P25098 whole entry, looked up): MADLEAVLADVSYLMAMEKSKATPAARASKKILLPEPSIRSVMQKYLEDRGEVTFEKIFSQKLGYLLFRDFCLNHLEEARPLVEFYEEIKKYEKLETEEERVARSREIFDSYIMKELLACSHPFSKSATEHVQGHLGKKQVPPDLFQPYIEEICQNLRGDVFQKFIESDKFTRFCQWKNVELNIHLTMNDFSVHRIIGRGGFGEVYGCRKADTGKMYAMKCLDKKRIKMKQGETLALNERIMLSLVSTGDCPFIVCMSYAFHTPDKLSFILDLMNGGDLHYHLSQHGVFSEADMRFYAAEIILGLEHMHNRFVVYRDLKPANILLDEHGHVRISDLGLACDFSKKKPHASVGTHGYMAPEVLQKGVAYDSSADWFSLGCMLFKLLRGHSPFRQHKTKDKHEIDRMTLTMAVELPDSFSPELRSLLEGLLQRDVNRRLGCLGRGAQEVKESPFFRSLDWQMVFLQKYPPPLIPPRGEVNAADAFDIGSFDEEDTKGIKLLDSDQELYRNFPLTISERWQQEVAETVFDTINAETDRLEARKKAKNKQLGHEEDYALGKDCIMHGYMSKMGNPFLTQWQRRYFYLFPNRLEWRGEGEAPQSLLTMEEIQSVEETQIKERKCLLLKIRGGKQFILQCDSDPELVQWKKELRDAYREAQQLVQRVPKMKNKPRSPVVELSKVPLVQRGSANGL
# [14] = target: Beta-2 adrenergic receptor (Homo sapiens) (UniProt P07550); experiment: beta2AR agonists driving receptor internalization, pilot screen, cell-based, FAP fluorogen, flow cytometry, validation set (AID 504459;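 active means percent response above 42, roughly 3 SD of non-fluorescent test compounds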;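 further: agonist-driven loss of surface beta2AR via internalization measured by FAP dye flow cytometry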); conditions: Am2.2-beta2AR cells, FAP surface receptor flow cytometry; at 10 µM; stronger effect = higher value
# Sequence of Beta-2 adrenergic receptor (Homo sapiens) (P07550 whole entry, looked up): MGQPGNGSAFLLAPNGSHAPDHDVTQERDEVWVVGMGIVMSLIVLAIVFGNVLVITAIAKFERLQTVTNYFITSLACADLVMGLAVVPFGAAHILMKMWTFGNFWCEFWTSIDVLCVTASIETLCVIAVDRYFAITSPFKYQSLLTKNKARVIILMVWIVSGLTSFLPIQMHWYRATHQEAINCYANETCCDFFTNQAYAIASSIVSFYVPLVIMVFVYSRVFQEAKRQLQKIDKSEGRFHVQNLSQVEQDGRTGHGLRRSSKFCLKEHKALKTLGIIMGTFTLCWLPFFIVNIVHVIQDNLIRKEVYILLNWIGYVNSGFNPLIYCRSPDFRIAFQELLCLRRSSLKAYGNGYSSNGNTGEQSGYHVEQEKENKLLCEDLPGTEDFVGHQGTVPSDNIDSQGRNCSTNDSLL
# [15] = target: AP-2 complex subunit beta (Homo sapiens) (UniProt P63010); experiment: inhibitors of arrestin peptide binding to AP2, pilot screen, biochemical, validation set, GST-AP2 beads, flow cytometry (AID 504541;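 active means inhibition above 54%, about 3 SD of non-fluorescent compounds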;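 further: AP2 carries R879A mutation and is captured from E. coli lysate; bead-bound FITC arrestin peptide fluorescence measuring arrestin peptide binding to AP2; 0% = DMSO wells and 100% = excess unlabeled arrestin peptide control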); conditions: FITC arrestin peptide, at 10 µM, stronger effect = higher value, AP2 beta2 appendage fragment, R879A mutant
# Sequence of AP-2 complex subunit beta (Homo sapiens) (P63010 whole entry, looked up, the tested form may be a part, one chain of several): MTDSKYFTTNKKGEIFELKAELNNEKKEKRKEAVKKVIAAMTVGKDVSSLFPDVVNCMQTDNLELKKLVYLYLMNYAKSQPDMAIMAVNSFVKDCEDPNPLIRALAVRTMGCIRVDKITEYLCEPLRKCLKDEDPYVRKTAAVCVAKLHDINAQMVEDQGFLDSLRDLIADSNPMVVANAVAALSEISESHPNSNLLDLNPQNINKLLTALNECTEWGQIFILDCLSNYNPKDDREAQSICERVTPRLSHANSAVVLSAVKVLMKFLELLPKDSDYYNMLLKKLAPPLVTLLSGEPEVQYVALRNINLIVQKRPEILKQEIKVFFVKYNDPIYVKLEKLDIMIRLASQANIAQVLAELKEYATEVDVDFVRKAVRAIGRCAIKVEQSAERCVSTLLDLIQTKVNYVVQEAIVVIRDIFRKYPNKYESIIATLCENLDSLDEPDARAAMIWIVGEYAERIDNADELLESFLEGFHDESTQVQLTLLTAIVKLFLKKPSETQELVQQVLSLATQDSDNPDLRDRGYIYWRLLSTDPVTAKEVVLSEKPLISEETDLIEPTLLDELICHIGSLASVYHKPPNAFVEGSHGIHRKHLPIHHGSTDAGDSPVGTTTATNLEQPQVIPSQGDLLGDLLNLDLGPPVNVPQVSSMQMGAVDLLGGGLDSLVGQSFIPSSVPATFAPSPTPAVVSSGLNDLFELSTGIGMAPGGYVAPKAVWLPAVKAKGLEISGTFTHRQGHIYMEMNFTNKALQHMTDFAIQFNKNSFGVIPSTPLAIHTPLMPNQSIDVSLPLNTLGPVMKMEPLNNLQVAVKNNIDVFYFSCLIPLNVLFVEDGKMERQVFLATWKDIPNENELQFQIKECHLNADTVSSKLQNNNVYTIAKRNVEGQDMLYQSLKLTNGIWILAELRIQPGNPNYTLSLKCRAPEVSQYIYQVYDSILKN
# [16] = yeast V-ATPase proton transport modulators, S. cerevisiae, pHLuorin, HTS validation (AID 504600; in the data active means response above about 15%;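 further: plate controls were DMSO for no effect and reference compound for full effect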); conditions: S. cerevisiae pHLuorin cytosolic pH, at 10 µM, stronger effect = higher value
# [17] = test system: anti-desmoglein-3 scFv antibody binding to human DSG3; experiment: inhibitors of anti-DSG3 scFv binding to DSG3, pilot screen, biochemical, validation compound set, bead-based, flow cytometry (AID 588368); conditions: Protein G beads, DSG3-Fc, scFv-GFP binding, at 10 µM, stronger effect = lower value;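 further: signal is the median channel fluorescence of bead-bound GFP antibody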
# [18] = inhibitors of fungal efflux pumps CDR1, CDR2, MDR1, pilot screen, validation compound set, multiplex, phenotypic (AID 588506;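 active means efflux inhibition above 0.42, the validation set average plus 4 SD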;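 further: Nile Red retained in cells so higher fluorescence means more efflux inhibition; 0 = negative control wells and 1 = enniatin B 25 µM full block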); conditions: S. cerevisiae pump-expressing triplex, Nile Red efflux flow cytometry; at 10 µM; stronger effect = higher value; the pumps come from Candida albicans
# [19] = target: ATP-binding cassette sub-family B member 6 (Homo sapiens) (UniProt Q9NP58); experiment: ABCB6 transporter inhibitors, pilot screen, K562-ABCB6 cells, flow cytometry, validation set (AID 588550;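 active means inhibition above the screen-wide mean plus 3 SD, about 51%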;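 further: 0% = DMSO wells and 100% = benzethonium chloride 70 µM positive control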); conditions: K562-ABCB6 porphyrin accumulation, 1 h, at 10 µM, stronger effect = higher value
# Sequence of ATP-binding cassette sub-family B member 6 (Homo sapiens) (Q9NP58 whole entry, looked up): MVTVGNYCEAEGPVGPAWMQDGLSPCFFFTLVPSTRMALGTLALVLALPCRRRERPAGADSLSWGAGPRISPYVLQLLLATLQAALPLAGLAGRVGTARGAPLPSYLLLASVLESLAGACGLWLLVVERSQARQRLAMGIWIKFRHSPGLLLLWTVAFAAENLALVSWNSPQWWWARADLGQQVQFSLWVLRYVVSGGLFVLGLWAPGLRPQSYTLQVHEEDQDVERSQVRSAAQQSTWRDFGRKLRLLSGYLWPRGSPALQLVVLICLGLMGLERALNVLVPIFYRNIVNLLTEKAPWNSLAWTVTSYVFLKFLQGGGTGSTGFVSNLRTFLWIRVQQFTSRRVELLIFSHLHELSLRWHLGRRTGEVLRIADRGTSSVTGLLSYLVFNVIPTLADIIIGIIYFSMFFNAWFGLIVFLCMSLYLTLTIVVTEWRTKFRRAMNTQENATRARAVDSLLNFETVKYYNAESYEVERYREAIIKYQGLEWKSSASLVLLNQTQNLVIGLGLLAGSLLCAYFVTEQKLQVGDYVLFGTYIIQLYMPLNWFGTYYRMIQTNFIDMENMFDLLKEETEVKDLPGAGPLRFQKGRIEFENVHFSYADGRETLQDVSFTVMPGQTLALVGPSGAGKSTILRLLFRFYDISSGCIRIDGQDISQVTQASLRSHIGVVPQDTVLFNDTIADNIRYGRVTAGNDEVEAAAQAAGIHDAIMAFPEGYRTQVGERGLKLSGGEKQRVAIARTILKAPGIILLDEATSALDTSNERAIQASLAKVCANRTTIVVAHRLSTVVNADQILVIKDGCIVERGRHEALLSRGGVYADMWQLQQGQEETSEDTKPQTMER
# [20] = promoters of myeloid differentiation in arrested cells, primary screen, cell-based, GFP/MAC1 double positive, flow cytometry, validation set (AID 588685;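 active means differentiation response of at least 50%, scaled between solvent and reference control, from cells with both markers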;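 further: compound exposure lasts four days before antibody staining and flow analysis; 0% = DMSO wells and 100% = 5 µM fulvestrant positive control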); conditions: ER-HoxA9 marrow cells, stronger effect = higher value, normalized: vehicle 0, fulvestrant 100
# [21] = measured here: daughter cell gate
# [22] = measured here: mother cell gate
# [23] = measured here: daughter cell gate response
# [24] = measured here: mother cell gate response
smiles,measurement,setting,value
CC(=O)[C@H]1CC[C@H]2[C@@H]3CCC4=CC(=O)CC[C@]4(C)[C@H]3[C@H](O)C[C@]12C,percent of DMSO control GFP,[1],93% (inactive)
same,GFP response vs DMSO,[2],147% (active)
same,percent response of DMSO control,[3],99.2% (inactive)
same,GFP response vs DMSO,[4],85.3% (inactive)
same,"GFP response, % of DMSO",[5],93.3% (inactive)
same,GFP response vs DMSO,[6],99.1% (inactive)
same,GFP response vs DMSO,[6]; [21],99.3%
same,GFP response vs DMSO,[6]; [22],99.7%
same,GFP response relative to DMSO,[7],100% (inactive)
same,GFP response relative to DMSO,[7]; [23],102%
same,GFP response relative to DMSO,[7]; [24],98.5%
same,GFP response vs DMSO,[8],97.5% (inactive)
same,"GFP response, % of DMSO",[9],101% (inactive)
same,"GFP response, % of DMSO",[9]; [21],102%
same,"GFP response, % of DMSO",[9]; [22],99.1%
same,double positive events,[10],57.7%
same,vesicle binding response,[10],64.9% (inactive)
same,inhibition,[11],-20.7% (inactive)
same,superoxide response (% of plate),[12],109% (inactive)
same,aptamer binding inhibition,[13],3% (inactive)
same,response,[14],0.15% (inactive)
same,inhibition,[15],16.3% (inactive)
same,response,[16],-2.3% (inactive)
same,binding (% of control),[17],97.4% (inactive)
same,efflux inhibition (fraction of control),[18],0.12 (inactive)
same,inhibition,[19],2% (inactive)
same,differentiation response,[20],4.09% (inactive)
C[C@]12CC[C@H]3[C@@H](CCC4=CC(=O)CC[C@@]43C)[C@@H]1CC[C@@H]2C(=O)CO,percent of DMSO control GFP,[1],93.7% (inactive)
same,GFP response vs DMSO,[2],119% (inactive)
same,percent response of DMSO control,[3],102% (inactive)
same,GFP response vs DMSO,[4],84.7% (inactive)
same,"GFP response, % of DMSO",[5],84.3% (inactive)
same,GFP response vs DMSO,[6],97.8% (inactive)
same,GFP response vs DMSO,[6]; [21],95.3%
same,GFP response vs DMSO,[6]; [22],98.4%
same,GFP response relative to DMSO,[7],107% (inactive)
same,GFP response relative to DMSO,[7]; [23],106%
same,GFP response relative to DMSO,[7]; [24],106%
same,GFP response vs DMSO,[8],93.5% (inactive)
same,"GFP response, % of DMSO",[9],91.3% (inactive)
same,"GFP response, % of DMSO",[9]; [21],89.9%
same,"GFP response, % of DMSO",[9]; [22],91.2%
same,double positive events,[10],56.7%
same,vesicle binding response,[10],201% (inactive)
same,inhibition,[11],-13.9% (inactive)
same,superoxide response (% of plate),[12],104% (inactive)
same,aptamer binding inhibition,[13],-4% (inactive)
same,response,[14],-2.3% (inactive)
same,inhibition,[15],11.7% (inactive)
same,response,[16],-4.52% (inactive)
same,binding (% of control),[17],111% (inactive)
same,efflux inhibition (fraction of control),[18],-0.02 (inactive)
same,inhibition,[19],7% (inactive)
same,differentiation response,[20],14.7% (inactive)
CN/C(=C/[N+](=O)[O-])NCCSCc1ccc(CN(C)C)o1,percent of DMSO control GFP,[1],91.7% (inactive)
same,GFP response vs DMSO,[2],150% (active)
same,percent response of DMSO control,[3],108% (inactive)
same,GFP response vs DMSO,[4],83.6% (inactive)
same,"GFP response, % of DMSO",[5],87.7% (inactive)
same,GFP response vs DMSO,[6],100% (inactive)
same,GFP response vs DMSO,[6]; [21],101%
same,GFP response vs DMSO,[6]; [22],99.2%
same,GFP response relative to DMSO,[7],97.9% (inactive)
same,GFP response relative to DMSO,[7]; [23],97.6%
same,GFP response relative to DMSO,[7]; [24],96.1%
same,GFP response vs DMSO,[8],107% (inactive)
same,"GFP response, % of DMSO",[9],101% (inactive)
same,"GFP response, % of DMSO",[9]; [21],105%
same,"GFP response, % of DMSO",[9]; [22],99.7%
same,double positive events,[10],64.5%
same,vesicle binding response,[10],123% (inactive)
same,inhibition,[11],-0.33% (inactive)
same,superoxide response (% of plate),[12],89.5% (inactive)
same,aptamer binding inhibition,[13],-20% (inactive)
same,response,[14],2.38% (inactive)
same,inhibition,[15],-0.41% (inactive)
same,response,[16],-2.01% (inactive)
same,binding (% of control),[17],104% (inactive)
same,efflux inhibition (fraction of control),[18],-0.42 (inactive)
same,inhibition,[19],14% (inactive)
same,differentiation response,[20],-3.28% (inactive)
CC(=O)[C@@]1(O)CC[C@H]2[C@@H]3C[C@H](C)C4=CC(=O)CC[C@]4(C)[C@H]3CC[C@@]21C,percent of DMSO control GFP,[1],90.2% (inactive)
same,GFP response vs DMSO,[2],114% (inactive)
same,percent response of DMSO control,[3],96.6% (inactive)
same,GFP response vs DMSO,[4],78.1% (inactive)
same,"GFP response, % of DMSO",[5],96.6% (inactive)
same,GFP response vs DMSO,[6],94.8% (inactive)
same,GFP response vs DMSO,[6]; [21],96.1%
same,GFP response vs DMSO,[6]; [22],95.1%
same,GFP response relative to DMSO,[7],94.1% (inactive)
same,GFP response relative to DMSO,[7]; [23],92.8%
same,GFP response relative to DMSO,[7]; [24],92.9%
same,GFP response vs DMSO,[8],92% (inactive)
same,"GFP response, % of DMSO",[9],98.3% (inactive)
same,"GFP response, % of DMSO",[9]; [21],101%
same,"GFP response, % of DMSO",[9]; [22],96.1%
same,double positive events,[10],72%
same,vesicle binding response,[10],363% (inactive)
same,inhibition,[11],11.3% (inactive)
same,superoxide response (% of plate),[12],97% (inactive)
same,aptamer binding inhibition,[13],4% (inactive)
same,response,[14],4.79% (inactive)
same,inhibition,[15],-6.18% (inactive)
same,response,[16],1.54% (inactive)
same,binding (% of control),[17],102% (inactive)
same,efflux inhibition (fraction of control),[18],-0.46 (inactive)
same,inhibition,[19],13% (inactive)
same,differentiation response,[20],-9.01% (inactive)
